Most compounds without a hit are left out; they make up all but 1.1% or so of the library.
HTR5A ag = HTR5A agonists in luminescence cell assay, primary screen, counter-screen for OPRM1-OPRD1 heterodimer agonist project, full-deck HTS; 5-hydroxytryptamine receptor 5A (Homo sapiens), P47898; cell-based; activation, % at 9.3 µM; 340,000 tested, 0.61% active; AID 504692, 2011; in the data active means activation mostly above about 9.5%, no sharp cut-off; inactive means mostly below about 7.6%;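 further: 0% = cells with vehicle only and 100% = reference agonist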
Target sequence (P47898 whole entry, looked up): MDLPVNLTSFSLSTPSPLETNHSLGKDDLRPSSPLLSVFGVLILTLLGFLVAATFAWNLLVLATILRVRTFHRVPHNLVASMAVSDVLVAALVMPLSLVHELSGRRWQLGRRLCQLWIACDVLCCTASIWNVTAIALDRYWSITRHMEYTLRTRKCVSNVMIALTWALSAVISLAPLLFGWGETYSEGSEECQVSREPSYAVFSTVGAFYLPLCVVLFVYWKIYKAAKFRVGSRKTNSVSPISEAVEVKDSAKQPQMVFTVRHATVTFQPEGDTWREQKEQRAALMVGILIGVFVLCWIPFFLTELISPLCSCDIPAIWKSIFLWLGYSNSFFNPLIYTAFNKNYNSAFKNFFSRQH
MOR-DOR inv ag = inverse agonists of MOR-DOR heterodimerization, primary screen, cell-based, luminescence. Mu-type opioid receptor (Homo sapiens) + Delta-type opioid receptor (Homo sapiens), …. inhibition, % at 9.3 µM. AID 504357, 2011. 340,000 tested, 0.21% active. cell-based MOR-DOR heterodimer luminescence, inverse agonism; in the data active means inhibition above about 22%, passing the limit was not always enough;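 further: 0% = cells with DMSO and 100% = wells without cells with DMSO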
MOR-DOR ag-1 = agonists of OPRM1-OPRD1 heterodimerization, primary screen, cell-based, luminescence. Mu-type opioid receptor (Homo sapiens) + Delta-type opioid receptor (Homo sapiens), …. cells. activation, % at 9.3 µM. 340,000 tested, 0.3% active. AID 504326, 2011;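 further: 0% = vehicle-treated cells and 100% = reference agonist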
HTR5A inv ctr = HTR5A inverse agonists in luminescence cell assay, primary screen, counter-screen for OPRM1-OPRD1 heterodimer inverse agonist project, full-deck HTS; 5-hydroxytryptamine receptor 5A (Homo sapiens), P47898; HTR5A cell line, inverse agonism; inhibition, % at 9.3 µM; 340,000 tested, 0.083% active; in the data active means inhibition mostly above about 23%, no sharp cut-off; inactive means mostly below about 18%;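 further: 0% = cells with DMSO and 100% = no-cell wells with DMSO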
MOR-DOR ag-2 = OPRM1-OPRD1 heterodimerization promoters, counter-screen for HTR5A agonist project, cell-based, luminescence; shares compounds with HTR5A ag; 800 tested, 13% active; U2OS counter-screen cells, complementation luminescence, 3 h; activation, % at 9.3 µM
HTR5A ag confirm = HTR5A agonists, retest of hits, confirmation, cell-based, luminescence | activation, % at 9.3 µM | shares compounds with HTR5A ag | HTR5A agonist cell assay | 800 tested, 17% active | AID 504915, 2011; in the data active means activation above about 17%;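 further: 0% = cells with vehicle only and 100% = full reference agonist response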
* hit, by the source's call; x = not tested or not shown; ! = not active in a repeat. Unless noted, no stated cut-off is given here; in the data, active means activation above about 18%; inactive means the rest.

SMILES | HTR5A ag | MOR-DOR inv ag | MOR-DOR ag-1 | HTR5A inv ctr | MOR-DOR ag-2 | HTR5A ag confirm
Cc1c(NC(=O)Oc2ccccc2)sc(=S)n1C | 15* | 27 | -6 | -34 | 0 | 43*
Cc1nc(-c2ccc(C#N)cc2)cs1 | 15* | -4 | 1 | -13 | 13 | 4
C=CCc1ccc(OCc2ccc(C(=O)Nc3ccc(NC(C)=O)cc3)o2)c(OC)c1 | 2 | -2 | 0 | -9 | x | x
CC(=O)Oc1ccc(C2=Cc3ccc(OC(C)=O)cc3OC2C)cc1 (centres undefined) | 2 | 5 | -1 | -7 | x | x
Cc1ccc(N/N=C/c2ccncc2)cc1 | -1 | 31 | -6 | 2 | x | x
O=[N+]([O-])c1cccc(N/N=C/c2cc([N+](=O)[O-])ccc2O)c1 | 1 | -18 | 3 | -2 | x | x
COc1ccc(CNC(=O)c2nc(S(=O)(=O)Cc3ccccc3)ncc2Cl)cc1 | -6 | 24 | -5 | -8 | x | x
Cc1cc(C)c2c(c1)SC1=NC(c3ccccc3)(C(F)(F)F)NC(=O)N12 (centres undefined) | 16* | -30 | 5 | 8 | 3 | 5
CC(C)(C)OC(=O)N1CCC(NC(=O)c2ncn(Cc3ccccc3)c2C(=O)NC2CCN(C(=O)OC(C)(C)C)CC2)CC1 | 15* | -11 | 2 | -25 | 5 | 10
CCc1ccc(NC(=O)Cn2nc(C(F)(F)F)c3c2CCC3)cc1 | 20* | -67 | 11 | -31 | 8 | 7
COc1ccc(C(CNc2ccc(C(F)(F)F)cn2)N(C)C)cc1OC (centres undefined) | 19* | -139 | 17 | -56 | 0 | -5
N#CC1=C(N)Oc2n[nH]c(-c3cccnc3)c2C1c1ccc([N+](=O)[O-])o1 (centres undefined) | 1 | -14 | 3 | -1 | x | x
O=C(NCCc1c[nH]c2ccccc12)C(=O)NCC1OCCCN1S(=O)(=O)c1cc(F)ccc1F (centres undefined) | 36* | 14 | -3 | -151 | -1 | -11
COc1ccccc1C(CNC(=O)c1cccc(S(=O)(=O)Nc2ccc(C)cc2)c1)N1CCCC1 (centres undefined) | 25* | 9 | -2 | -93 | 2 | 34*
COc1ccc(OC)c(NC(=O)COC(=O)c2cc3c(s2)CCC3)c1 | 15* | -1 | 0 | -21 | 2 | 0
Cc1oc(-c2ccc(Cl)cc2)nc1CN1CCC(C(=O)N2CCN(Cc3ccccc3)CC2)CC1 | 16* | -26 | 5 | -43 | 2 | 3
O=C(NCCc1c[nH]c2ccccc12)/C(=C\c1cccnc1)NC(=O)c1ccccc1Br | 22* | 10 | -2 | -37 | 0 | 2
CC1CN(S(=O)(=O)c2cccc(C(=O)NCc3ccccn3)c2)CC(C)O1 (centres undefined) | -4 | 0 | 0 | 10 | x | x
O=C1OCCC1Sc1nnc(-c2cccs2)n1Cc1ccccc1 (centres undefined) | 15* | -44 | 8 | -3 | -3 | -2
COc1ccc(Nc2nnc(Cc3ccccc3)c(=O)[nH]2)c(OC)c1 | 17* | -14 | 2 | -31 | 4 | -1
O=C(OCCC12CC3CC(CC(C3)C1)C2)c1ccc(NCc2cc(O)ccc2O)cc1 | 15* | -14 | 3 | -58 | 6 | 6
Cc1ccc(NC(=O)C2C3/C=C\CCCCC32)cc1C (centres undefined) | 20* | -36 | 6 | -8 | 6 | 11
O=C(c1ccc(Cl)c(S(=O)(=O)N2CCCCC2)c1)N1CCN(Cc2ccccc2)CC1 | 5 | -3 | 1 | -12 | x | x
CCOC(=O)c1c(NC(=O)CSc2n[nH]c(N)n2)sc(CC)c1C | 17* | -19 | 3 | -24 | 9 | 2
O=C(Nc1ccc(F)c(F)c1)C1CCN(S(=O)(=O)c2cccc3nonc23)CC1 | 17* | -35 | 6 | -12 | 0 | 0
SMILES | HTR5A ag | MOR-DOR inv ag | MOR-DOR ag-1 | HTR5A inv ctr | MOR-DOR ag-2 | HTR5A ag confirm
O=C(NCCC(=O)N1CCN(c2ccc(F)cc2)CC1)c1ccco1 | -2 | 16 | -3 | 5 | x | x
Cc1cccc(C(=O)NCC(c2ccco2)N(C)C)c1 (centres undefined) | -1 | -5 | 1 | 2 | x | x
COC(Cc1nnc(SC)n1-c1ccc(Cl)cc1)OC | -4 | 11 | -2 | 13 | x | x
O=C(c1ccco1)N1CCN(Cc2csc(-c3ccccc3Cl)n2)CC1 | -1 | -12 | 2 | 2 | x | x
CN(C(=O)c1cc([N+](=O)[O-])ccc1NCc1cccnc1)c1ccccc1 | -1 | 4 | -1 | 5 | x | x
CC(=O)Nc1ccc(S(=O)(=O)N(C)CC(=O)N(C)Cc2sccc2C)cc1 | 3 | -3 | 1 | 9 | x | x
CCc1ccccc1NC(=O)Cn1nc(C(F)(F)F)c2c1CCC2 | -9 | -6 | 1 | 11 | x | x
CCn1c(C)nc2cc(C(=O)NN=Cc3ccccc3OC(F)F)ccc21 | 18* | 6 | -1 | -46 | 16 | 7
CC(C)c1c(C(=O)N/N=C/c2ccc(OCc3ccccc3)cc2)nnn1-c1nonc1N | 22* | -13 | 2 | -4 | 41* | -1
COC(=O)C1=C(C)N(C)C(=O)/C1=C\c1ccco1 | 5 | 5 | -1 | 13 | x | x
COC(=O)C1=C(C)N(c2cc(Cl)cc(Cl)c2)C(=O)C1 | 15* | -8 | 1 | 2 | 0 | -2
Cn1ccnc1SCC(=O)NCC(=O)Nc1ccc(F)c(F)c1F | -4 | 7 | -2 | 11 | x | x
CC(C)Oc1ccc(C2CNC(=O)C2)cc1 (centres undefined) | 23* | -6 | 1 | -60 | 1 | 65*
COc1ccc(-c2cc3cc(F)ccc3cn2)cc1 | 24* | -30 | 5 | -65 | 22* | -1
Nc1nc(=O)n(C2CC(O)C(CO)O2)cc1F (centres undefined) | 1 | -2 | 0 | -5 | x | x
Nc1n[nH]c(=S)n1/N=C1/C(=O)Nc2ccccc21 | -1 | 7 | -1 | 3 | x | x
[O-]C1=N[N+](=C(c2ccccc2)c2ccccc2)C1 | 3 | 12 | -2 | -3 | x | x
COc1ccc(S(=O)(=O)/N=C2/C=CC(=O)C(C)=C2C)cc1 | 12 | -44 | 10 | -33 | x | x
COc1ccc(C(C)=O)cc1CS(=O)(=O)CC(=O)NCCc1c[nH]c2ccccc12 | 18* | 4 | -1 | -49 | 1 | 5
